High-throughput results deposited in PubChem by National Center for Advancing Translational Sciences (NCATS).
This is a sample that favours compounds with a hit; in the whole collection about 8% have one here.
HCV inhibitor = qHTS Assay for Inhibitors of Hepatitis C Virus (HCV) | Huh7.5.1 HCVcc-Cre infection, luciferase reporter, 44 h | Potency, µM (highest dose often 41.8 µM), for inactives: at the highest dose activity change, negative = inhibition, hits mostly inhibitors | 340,000 tested, 3.4% active; active = well fitted inhibition curve with a large enough effect; inconclusive = small, poorly fitted or top-dose-only effect, or another doubt; inactive = no such curve, though single readings can be large or run the other way; note: potency is the fitted concentration of half-maximal effect; % is set by controls: 0 for no effect and ±100 for the full control effect
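Cells seeded at 1,000/well and cultured 4 h, then compounds added followed by HCVcc-Cre virus (~0.5 moi). After 44 h further culture, luciferase substrate was added, plates held 15 min at room temperature, and luminescence read for 15 sec.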
SARS PLpro yeast = qHTS of Yeast-based Assay for SARS-CoV PLP; Potency, µM (highest dose often 32.9 µM), without a hit: top-dose activity, positive = growth rescue, usual class: activators; 330,000 tested, 0.19% active; AID 485353, 2010; S. cerevisiae expressing SARS-CoV PLpro, growth rescue; calls by dose curve; note: potency is the fitted concentration of half-maximal effect; 0% is about no effect; nearly all actives have a fitted effect of over 55% in size
HCMV inh = qHTS Assay for inhibitors of the human cytomegalovirus (HCMV); 410,000 tested, 4.5% active; activity change, negative = inhibition, % at 57.5 µM; AID 1259415, 2018; HFF cells, HCMV-luciferase reporter, 72 h; active compounds read low; in the data active = activity change below about -60%; inconclusive = no clear call, values can overlap the other calls; inactive = above about -39%; note: % is set by controls: 0 for no effect and ±100 for the full control effect
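After 16 h attachment at 37C, HFF cells received test compound and HCMV-luciferase (1 PFU/cell); reporter luminescence read 72 h later, data normalized against buffer-only and known inhibitor Salinomycin.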
FMDV inh = High Throughput Screening for Foot and Mouth Disease Virus Antivirals | FMDV antiviral cell-based qHTS | Potency, µM (top dose mostly 57.9 µM), inactives show top-dose activity change, negative = inhibition, actives largely listed as inhibitors | 410,000 tested, 1.2% active | AID 1159524, 2015; calls by dose curve; tested in HEK293T cells; note: read-out not given here; potency is the fitted concentration of half-maximal effect; % is set by controls: 0 for no effect and ±100 for the full control effect; nearly all actives have a fitted effect of over 45% in size
LASV entry inh = qHTS for Inhibitors of binding or entry into cells for Lassa Virus; Lassa virus pseudotype entry inhibition, cell reporter; Potency, µM (highest dose often 37.9 µM), inactives show at the highest dose activity change, negative = inhibition, usual class: inhibitors; 300,000 tested, 1.2% active; AID 540256, 2011; calls by dose curve; tested in HEK293 cells; note: potency is the fitted concentration of half-maximal effect; % is set by controls: 0 for no effect and ±100 for the full control effect; nearly all actives have a fitted effect of over 50% in size
Marburg entry inh = qHTS for inhibitors of binding or entry into cells for Marburg Virus | Marburg virus pseudotyped entry inhibition, cell reporter | Potency, µM (titrated, usually from 37.8 µM), for inactives: at the highest dose activity change, negative = inhibition, usual class: inhibitors | 300,000 tested, 1.8% active; calls by dose curve; tested in HEK293 cells; note: potency is the fitted concentration of half-maximal effect; % is set by controls: 0 for no effect and ±100 for the full control effect
An asterisk follows results filed as active; ? = inconclusive; / = not tested or not shown; [ ] = remark or other dose.

SMILES	HCV inhibitor	SARS PLpro yeast	HCMV inh	FMDV inh	LASV entry inh	Marburg entry inh
CCc1nn2c(-c3ccco3)ccnc2c1-c1ccc(F)cc1	/	/	14	57%	?	-26%[46.1 µM]
Oc1nc(Nc2ccc(F)cc2)sc1/C=C1\C=Nc2ccccc21	?	-1%	?	-1%	?	?
COC(=O)C1=C(C)N(Cc2ccccc2)C(=NCc2ccccc2)N[C@H]1c1ccccc1	?	-7%	-70*	-25%	/	?
COC(=O)[C@@]1(C=C[C@@H](C)[C@H](OC)c2ccccc2Br)[C@@H]2OCCC[C@@H]21	/	/	/	/	/	-4%[14.2 µM]
CC(C)(C)C1CCc2sc(-c3nnc(CCl)o3)cc2C1 (stereo not given)	-7%	4%	-12	-22%	/	/
CCCOc1ccc(C(=O)N2CC3(CC(c4cccc(NC(=O)[C@@H]5CCC(=O)N5)c4)=NO3)C[C@H]2C(=O)NC2(C(N)=O)CC2)cc1 (stereo not given in full)	2%	6%	-64*	-15%	/	0%
Cc1cc([N+](=O)[O-])ccc1NC(=O)c1ccco1	-16%	2%	-30	-8%	-6%	19%[46.1 µM]
CCOC(=O)N1CCC(NC(=O)c2cc(C(=O)Nc3ccc(OCC)cc3)ccc2CO)CC1	-22%	-2%	-67*	?	-3%	-3%
Cc1ccc(CC(NC(=O)c2ccccc2)C(=O)N2CCCC2C(=O)O)cc1 (stereo not given)	17%	2%	-107*	2%	5%	0%
CN(C)S(=O)(=O)N1CCN(C(=O)N2CCOCC2)CC1	11%	1%	-101*	/	0%	-6%
CCNc1cc(N2CCCC2)ccc1[N+](=O)[O-]	?	2%	-14	-8%	3%	-11%
CC(=O)c1ccc(N2CCN(c3ncnc4c3cnn4-c3cc(Cl)ccc3C)CC2)cc1	/	/	-8	14µM*	0%[46.1 µM]	/
Cc1ccc(NC2=Nc3ccccc3CS2)cc1	-12%	0%	-3	-28%	?	10µM*
C/C(=N\NC(=O)COc1ccccc1-c1ccccc1)c1ccc(O)cc1O	11µM*	-2%	-76*	0%	/	/
O=C(C#Cc1ccccc1)Nc1ccccc1F	?	-11%	-96*	13%	/	/
O=C(NCCc1c[nH]c2ccccc12)C(=O)NCC1OCCCN1S(=O)(=O)c1ccc(F)cc1 (stereo not given)	?	29%	?	?	?	-35%
O=C(c1cc(-c2ccccc2)nc2ccccc12)N1N=C(C(F)F)CC1(O)C(F)F (stereo not given)	-3%	-2%	15	3%	?	-1%
Cc1ccc(C(=O)N/C(=C\c2ccc(Br)cc2)c2nc(=S)[nH][nH]2)cc1	26%	-14%	-71*	/	?	-15%
COc1ccc(/C=N/N=C2/NC(=O)C(CC(=O)O)S2)cc1OCc1ccc(Cl)cc1Cl (stereo not given)	24%	26%	-35	-15%	-4%	1.1µM*
CCOC(=O)N1CCC(NC(=O)c2cc(C(=O)Nc3cccc(C(F)(F)F)c3)ccc2CO)CC1	13µM*	-2%	?	?	/	/
CCOc1ccccc1C=NNC(=O)C(=O)NN=Cc1ccccc1OCC	-18%	/	9	0%	-5%	25%
COc1ccc(C(CC(=O)Nc2ccc(C)cn2)N2Cc3ccccc3C2=O)cc1OC (stereo not given)	/	/	11	0%	12%[46.1 µM]	/
N#Cc1c(C(F)(F)F)cc(-c2cccs2)nc1SCC(=O)Nc1ccc(Cl)cc1	/	/	-92*	?	-16%[46.1 µM]	4%[46.1 µM]
CC(C)(CNC(=O)c1ccc([N+](=O)[O-])c(Cl)c1)CNC(=O)c1ccc([N+](=O)[O-])c(Cl)c1	?	5%	-97*	?	?	?
Cn1c(CN2CCCC2)nc2cc(NC(=O)COc3ccc(Cl)cc3)ccc21	?	0%	6	/	20%	?
SMILES	HCV inhibitor	SARS PLpro yeast	HCMV inh	FMDV inh	LASV entry inh	Marburg entry inh
CCOc1ccc(N2CC(C(=O)Nc3ccc4c(c3)OCO4)CC2=O)cc1 (stereo not given)	-3%	-1%	-64*	29%	/	?
CCOC(=O)C1C(=O)C=C(c2ccc(C)cc2)CC1c1ccccc1 (stereo not given)	-5%	-3%	1	-5%	16µM*	20%[46.1 µM]
CN(C)c1ccc(-c2nc3ccccc3c(=O)[nH]2)cc1	-4%	-1%	2	-59%	/	/
Cc1cc(C)c2c(C)nn(-c3ccccc3)c2n1	-27%	7%	-9	0%	-25%	10%[46.1 µM]
CCOC(=O)C1CCN(C(=O)Cn2ncc3c4ccccc4n(Cc4ccccc4)c3c2=O)CC1	/	/	36	-27%	-26%[46.1 µM]	1%[46.1 µM]
Cc1c(C(=O)NCC(C)(C)N2CCOCC2)cnn1-c1nccc(-c2cccs2)n1	/	/	/	-6%	/	/
O=C(NCCc1c[nH]c2ccccc12)C(=O)NCC1OCCCN1S(=O)(=O)c1cccs1 (stereo not given)	?	-3%	-19	?	?	10%[46.1 µM]
CN1CCN(c2ccc(NC(=O)c3cccc(OCc4ccccc4)c3)cc2)CC1	25µM*	-5%	92	7%	-17%	22µM*
Cc1cc(Nc2cccc(C(F)(F)F)c2)ncn1	/	/	-7	-9%	-1%[46.1 µM]	23%[46.1 µM]
Cc1cc(C)c2oc(-c3ccc(C)c(NC(=O)/C=C/c4ccco4)c3)nc2c1	/	/	64	-1%	25%[46.1 µM]	5%[46.1 µM]
CCOC(=O)c1ccc(NC(=O)CSc2nccn2C)cc1	0%	-5%	52	47%	?	-6%
CC(C)(C)c1ccc(OCCC(=O)Nc2cccc(S(=O)(=O)NC3=NCCCCC3)c2)cc1	14µM*	-2%	-60*	?	10µM*	?
CCN1C(=NCc2cccc(Cl)c2)NC(c2cccc(C(F)(F)F)c2)C(C(=O)OC)=C1C (stereo not given)	/	/	/	/	-42%[14.3 µM]	-25%[14.2 µM]
Cc1ccc(Oc2nc(C(F)(F)F)nc3ccccc23)cc1	-1%	?	-69*	-27%	8%	4%
Cn1c(CNc2cccc(Cl)c2)nnc1SCC(=O)OC1CCCCC1	3%	3%	-80*	-25%	10%	-5%
COC(=O)c1c(NC(C)=O)sc(C)c1C	?	0%	-31	-8%	-1%[46.1 µM]	-9%[46.1 µM]
COc1cc(OC)c(NC(=O)NCCn2nnc3cc(S(=O)(=O)N(C)C)ccc32)cc1Cl	/	/	-11	-15%	9%[46.1 µM]	/
COc1ccc(CN2C(=O)C(n3c(C)ccc3C)c3ccccc32)cc1 (stereo not given)	/	/	-7	/	/	/
CC(=O)NC1=C(NC2CCS(=O)(=O)C2)C(=O)c2ccccc2C1=O (stereo not given)	7.1µM*	-60%	-12	-39%	-16%	?
CCOc1ccccc1CNC(=O)CN1C(=O)CCc2cc(S(=O)(=O)N3CCCCC3)ccc21	/	/	-30	13%	22%[46.1 µM]	/
Cc1ccc(S(=O)(=O)Nc2ccc(NC(=O)c3c(F)c(F)c(F)c(F)c3F)cc2)cc1	13µM*	0%	-27	-14%	/	/
Cc1nc(C)c(-c2ccc(SCC(=O)Nc3ccc(Br)cc3)nn2)s1	/	/	-69*	-17%	?	/
O=[N+]([O-])c1ccc(CSc2nc3ncc(Br)cc3[nH]2)cc1	-2%	1%	-62*	16%	/	/
